Bioassay records deposited in PubChem BioAssay by National Center for Advancing Translational Sciences (NCATS).
KB-3-1 cytotox: qHTS assay for MDR1-selective chemotherapeutics: Primary screen using the parental adenocarcinoma cell KB-3-1; Potency, µM (highest dose often 46.1 µM), usual class: cytotoxic; 400,000 compounds, 1.4% hits; KB-3-1 viability, CellTiter-Glo ATP luminescence, 72 h; note: nearly all actives have a fitted effect of over 60% in size
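Parental KB-3-1 adenocarcinoma cells in phenol-red-free DMEM with 10% FBS were pin-treated with compounds at several concentrations, incubated 72 h at 37 °C, and viability read by CellTiter-Glo luminescence; concentration-effect curves were fitted after normalization.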
HT1080 IDH1KD tx: qHTS for induction of synthetic lethality in tumor cells producing 2HG: qHTS for the HT-1080-IDH1KD cell line. HT-1080 IDH1 knockdown viability, ATP luminescence, 48 h. Potency, µM (titrated, usually from 46.1 µM), usual class: cytotoxic. 360,000 compounds, 2% hits
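In this qHTS, HT-1080 cells depleted of IDH1 are exposed for 48 h at 37 °C to compound titrations. Toxicity is scored from CellTiter-Glo luminescence, with DMSO as full viability and medium alone as none.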
IL-1B inflam inh: qHTS for Inhibitors of Inflammasome Signaling: IL-1-beta AlphaLISA Primary Screen | THP-1 LPS/ATP IL-1B secretion, AlphaLISA, 16 h; hits give low values | activity change, % at 57.5 µM | 360,000 compounds, 4.7% hits | AID 743279, 2014; in the data active = activity change below about -50%; inconclusive = mostly about -30% to -49%
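THP-1 cells pretreated 1 hr with compounds (up to 57.5 uM final), then stimulated with LPS (250 ng/mL final) plus ATP (1.25 mM final); secreted IL-1B measured by AlphaLISA after 16 hr, decreased signal indicating inhibition.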
HT1080NT lethal: qHTS for induction of synthetic lethality in tumor cells producing 2HG: qHTS for the HT-1080-NT fibrosarcoma cell line; HT-1080-NT fibrosarcoma viability, CellTiter-Glo ATP luminescence, 48 h; Potency, µM (titrated, usually from 46.1 µM), usual class: cytotoxic; 360,000 compounds, 1.6% hits; AID 686970, 2013;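 note: NT is the 2HG producing partner of a matched IDH1 knockdown line; nearly all actives have a fitted effect of over 55% in size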
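Viability by CellTiter-Glo luminescence after 48 h compound exposure at 37C of HT-1080-NT cells (750/well, RPMI, 5% FBS). % activity scaled between DMSO wells and medium-only wells, then curve-fitted and categorized by curve class.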
KB-V1 MDR tox: qHTS assay for MDR1-selective chemotherapeutics: Primary screen using the drug-selected MDR subline cells KB-V1 | KB-V1 MDR cells viability, CellTiter-Glo, 72 h | Potency, µM (titrated, usually from 46.1 µM), most hits filed as cytotoxic | 400,000 compounds, 3.4% hits; note: nearly all actives have a fitted effect of over 60% in size
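Luminescent ATP read-out (CellTiter-Glo, 10 min) measures survival of drug-selected KB-V1 MDR cells after 72 h, 37 degrees C compound exposure. Medium: phenol-red-free DMEM, 10% FBS. Values from fitted concentration-response curves.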
Each line names hits and unclear results; the compound was inactive in the other large screens. Rows were chosen to be rich in hits. Some 8.8% of all compounds tested hit in one or more screens of this group. Unless noted, calls come from the whole dose curve; as a rule, active = well fitted curve in the direction sought with a large enough effect; inconclusive = small, poorly fitted or top-dose-only effect, or another doubt; inactive = no such curve, though single readings can be large; an effect the other way counts as inactive or inconclusive.

COc1ccc(C2Nc3ccc(NC(C)=O)cc3C(=O)N2Cc2cccc(Cl)c2)cc1COc1ccc(NC(C)=O)cc1 (stereo not given)	none (no result: KB-3-1 cytotox, IL-1B inflam inh, KB-V1 MDR tox)
COC(=O)c1ccc(Cn2c(C)c(C(=O)Nc3cccc(Oc4ccccc4)c3)sc2=O)o1	KB-3-1 cytotox inconclusive, IL-1B inflam inh inconclusive, KB-V1 MDR tox 12µM
CC(/C=N/n1c(-c2cccnc2)n[nH]c1=S)=C\c1ccccc1	KB-V1 MDR tox 16µM
C=CCNC(=O)/C(C#N)=C\c1cc(Cl)c(OCC)c(OC)c1	HT1080 IDH1KD tx inconclusive, IL-1B inflam inh -91, HT1080NT lethal inconclusive
CCOC(=O)N1CCC(NC(=O)c2ccc3c(c2)N=C(C)c2c(C)ccc(C)c2S3)CC1	KB-3-1 cytotox 2.1µM, HT1080 IDH1KD tx 2.3µM, HT1080NT lethal 2.1µM, KB-V1 MDR tox 5.2µM
COc1ccc(C=C(C#N)C(=O)c2ccccc2)cc1	none
Cc1noc(C)c1CSCC(=O)Nc1cc(S(=O)(=O)N2CCCCC2)ccc1OC(C)C	none
CCC(c1nnnn1Cc1ccccc1)N(Cc1ccco1)Cc1cc2cc(OC)ccc2[nH]c1=O (stereo not given)	KB-3-1 cytotox inconclusive, HT1080 IDH1KD tx inconclusive, IL-1B inflam inh -54, HT1080NT lethal inconclusive
CCNS(=O)(=O)c1ccc(CCC(=O)N2CCN(c3cccc(Cl)c3)CC2)cc1	IL-1B inflam inh -51.4
Cc1cc(Nc2ccccc2C)n2nc(Cc3ccc(Cl)cc3)nc2n1	none (no result: HT1080 IDH1KD tx, IL-1B inflam inh, HT1080NT lethal)
Cc1ccccc1-c1cnc(C(O)c2ccc(F)c(F)c2)[nH]1 (stereo not given)	none
N#CC(C#N)=C(Nc1ccc(F)cc1)SCc1cccc(Br)c1	KB-3-1 cytotox 10µM, HT1080 IDH1KD tx 18µM, IL-1B inflam inh -96, HT1080NT lethal 9.2µM, KB-V1 MDR tox 9.2µM
CCN(CC)C(=O)CSc1nc2c(sc(=S)n2Cc2ccco2)c(=O)n1-c1ccccc1	KB-V1 MDR tox 8.2µM
COc1ccc(C(=O)NNC(=O)CSc2nc(C(C)C)nc3ccccc23)cc1	IL-1B inflam inh -93
C=CCN1CC(=O)N2Cc3[nH]c4ccccc4c3C[C@H]2C1=O	none
O=c1c(Cl)c(NCCO)cnn1-c1cccc(Cl)c1	KB-V1 MDR tox inconclusive
CC(=O)C1=C(C)Nc2ncnn2C1c1ccc(Br)cc1 (stereo not given)	KB-V1 MDR tox inconclusive
O=C(COc1ccc(C(=O)c2ccccc2)cc1)NC1CCCCCC1	KB-3-1 cytotox inconclusive, KB-V1 MDR tox 10µM
O=C(O)c1ccc(S(=O)(=O)/N=C2\C=C(Nc3ccccc3F)C(=O)c3ccccc32)cc1	KB-3-1 cytotox inconclusive, HT1080 IDH1KD tx 8.2µM, IL-1B inflam inh -97, HT1080NT lethal inconclusive, KB-V1 MDR tox inconclusive
COc1ccccc1NC(=O)NC1(C(=O)N2CCN(C)CC2)CCCCC1	KB-V1 MDR tox inconclusive
O=C1CC(c2ccccc2)CC2=C1C1(CCCC1)N=C(Nc1nc3ccccc3o1)N2 (stereo not given)	none (no result: HT1080 IDH1KD tx, IL-1B inflam inh, HT1080NT lethal)
CCN1CCCC1CN(Cc1cc2ccc(C)cc2[nH]c1=O)C(=S)Nc1ccc(OC)cc1OC (stereo not given)	HT1080 IDH1KD tx inconclusive, IL-1B inflam inh -52, HT1080NT lethal inconclusive
CCc1nc(SCC(=O)NNC(=O)c2ccc(OC)cc2)c2ccccc2n1	none
COc1ccc(NC(=O)N(C)[C@H]2C[C@H]3c4[nH]c5ccc(-c6ccc(OC)cc6)cc5c4CCN3C[C@H]2[C@H](C)O)cc1	KB-3-1 cytotox 21µM, HT1080 IDH1KD tx 16µM, IL-1B inflam inh inconclusive, HT1080NT lethal 23µM, KB-V1 MDR tox inconclusive
O=c1[nH]c(CN2CCN(c3ccccc3O)CC2)nc2scc(-c3ccccc3Cl)c12	KB-3-1 cytotox inconclusive, HT1080 IDH1KD tx inconclusive, IL-1B inflam inh -52
COc1cccc(N2CCN(C(=O)c3ccc(CS(=O)Cc4ccccc4Cl)o3)CC2)c1 (stereo not given)	none
